The nature of experiment [1]: optical density shifts of acrAB sulA E. coli – strain DRC41, OD650, 48 h, E. coli filamentation inducer project, primary screen (AID 1152).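 Note: E. coli MC1000 strain DRC41 lacking acrAB efflux pump and sulA.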 The note with it: higher = more signal, called active from +8 up or from −8 down.
A short description of experiment [2]: probe aLefty1 binding on compound microarray – biochemical, small-molecule microarray, 635/667 nm fluorescence, primary screen (AID 1153).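 Note: score merges spot fluorescence with signal-to-noise ratio from the scanned slide images.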 The note with it: higher = more signal.
Experiment [3] in a line: plasmodial surface anion channel blockers, osmotic lysis – cell-based, P. falciparum Indochina, OD700, 1 h, primary screen (AID 1154). Conditions: P. falciparum Indochina infected RBC osmotic lysis, higher = more signal, called active from +8 up or from −8 down.
The nature of experiment [4]: plasmodial surface anion channel blockers, osmotic lysis – cell-based, P. falciparum Indochina, OD700, 2 h, primary screen (AID 1155).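 Note: lysis reports solute entry through the parasite surface anion channel PSAC.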 Conditions: P. falciparum Indochina infected erythrocytes, higher = more signal, called active from +8 up or from −8 down.
The nature of experiment [5]: changes in parasitized red cell lysis, either direction – P. falciparum Indochina, OD700, 3 h, PSAC antagonist project, primary screen (AID 1156). Conditions: P. falciparum-infected erythrocytes, osmotic lysis, higher = more signal, called active from +8 up or from −8 down.
Experiment [6] is described as follows: plasmodial surface anion channel blockers, osmotic lysis – cell-based, P. falciparum Indochina, OD700, 18 h, primary screen (AID 1157). The note with it: P. falciparum Indochina infected erythrocytes, osmotic lysis OD700, 18 h; higher = more signal, called active from +8 up or from −8 down.
Experiment [7] in a line: S6 kinase pathway phospho-S6 level changes – cell-based, A549, cytoblot, luminescence, serum-stimulated, primary screen (AID 1158).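 Note: serum-stimulated A549 lung adenocarcinoma cells; signal is phosphorylated S6 detected by cytoblot immunostaining with HRP secondary.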 The note with it: 5 h, higher = more signal.
Experiment [8] deals with NADPH oxidase 2 (Homo sapiens) (UniProt P04839). In words: compounds shifting NOX2 Amplex Red fluorescence – cell-based, HEK293-NOX2, PMA-stimulated, NOX inhibitor project, primary screen (AID 1159). Note: test concentration not given here. Conditions: 45 min, higher = more signal, called active from +8 up or from −8 down.
Experiment [9] addresses NADPH oxidase 4 (Homo sapiens) (UniProt Q9NPH5). In words: compounds shifting NOX4 Amplex Red fluorescence – cell-based, HEK293-NOX4, tetracycline-induced, NOX inhibitor project, primary screen (AID 1160). The note with it: HEK293-NOX4, Amplex Red H2O2 fluorescence, 45 min; higher = more signal, called active from +8 up or from −8 down.
Experiment [10] deals with NADPH oxidase 5 (Homo sapiens) (UniProt Q96PH1). Put plainly: compounds shifting NOX5 Amplex Red fluorescence – cell-based, HEK293-NOX5, NOX inhibitor project, primary screen (AID 1161). Conditions: HEK293-NOX5, ionomycin, 45 min, higher = more signal.
A short description of experiment [11]: compound effects on lung adenocarcinoma cell viability – A549, calcein-AM fluorescence, 48 h, basal, profiling panel (AID 1162). Note: test concentration not given here. Conditions: higher = more signal.
Experiment [12] in a line: compound effects on differentiated 3T3-L1 adipocyte viability – cell-based, 3T3-L1 adipocytes, calcein-AM fluorescence, 48 h, basal, profiling panel (AID 1163). Note: test concentration not given here. The note with it: 3T3-L1 adipocytes viability, higher = more signal.
Experiment [13] in a line: compound effects on hepatocellular carcinoma cell viability – HepG2, calcein-AM fluorescence, 48 h, basal, profiling panel (AID 1164). Note: test concentration not given here. The note with it: higher = more signal.
Experiment [14] can be described thus: compound effects on multiple myeloma cell viability – MM1S, calcein-AM fluorescence, 48 h, basal, profiling panel (AID 1165).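 Note: viability of MM1S multiple myeloma cells under basal unstimulated conditions; test concentration not given here.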 The note with it: higher = more signal.
A short description of experiment [15]: calcein-AM signal in unstimulated myeloma cells – cell-based, calcein-AM fluorescence, 48 h, PK04 Diversity Set, profiling panel (AID 1166).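 Note: cells grown under basal conditions without added stimulus; test concentration not given here.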 The note with it: RPMI8226 myeloma viability, higher = more signal.
Experiment [16] in a line: JC-1 mitochondrial signal, unstimulated HepG2 cells – cell-based, JC-1 fluorescence, 24 h, 100 nL compound, profiling panel (AID 1167). Note: test concentration not given here. The note with it: HepG2 mitochondrial potential, higher = more signal.
Experiment [17] is described as follows: JC-1 mitochondrial signal, unstimulated adipocytes – cell-based, JC-1 fluorescence, 3T3-L1 adipocytes, 24 h, 100 nL compound, profiling panel (AID 1168). Note: test concentration not given here. The note with it: JC-1 mitochondrial fluorescence, higher = more signal, called active from +8 up or from −8 down.
The nature of experiment [18]: JC-1 mitochondrial signal, unstimulated myeloma cells – cell-based, JC-1 fluorescence, RPMI8226, 24 h, 100 nL compound, profiling panel (AID 1169). Note: test concentration not given here. Conditions: JC-1 mitochondrial potential fluorescence, higher = more signal.
Experiment [19] is described as follows: JC-1 mitochondrial signal, unstimulated MM1S myeloma – cell-based, JC-1 fluorescence, 24 h, 100 nL compound, profiling panel (AID 1170). Note: test concentration not given here. Conditions: MM1S mitochondrial potential, higher = more signal.
The nature of experiment [20]: resazurin metabolic signal in A549 cells – cell-based, resazurin fluorescence, 24 h, PK04 Diversity Set, profiling panel (AID 1171). Note: test concentration not given here. The note with it: A549 viability, higher = more signal, called active from +8 up or from −8 down. (Alamar Blue is a resazurin reagent that responds to reducing activity.)

The values below come from PubChem BioAssay.

Active and inactive are the calls of the source.

NADPH oxidase 2 (Homo sapiens), sequence (P04839 whole entry, looked up): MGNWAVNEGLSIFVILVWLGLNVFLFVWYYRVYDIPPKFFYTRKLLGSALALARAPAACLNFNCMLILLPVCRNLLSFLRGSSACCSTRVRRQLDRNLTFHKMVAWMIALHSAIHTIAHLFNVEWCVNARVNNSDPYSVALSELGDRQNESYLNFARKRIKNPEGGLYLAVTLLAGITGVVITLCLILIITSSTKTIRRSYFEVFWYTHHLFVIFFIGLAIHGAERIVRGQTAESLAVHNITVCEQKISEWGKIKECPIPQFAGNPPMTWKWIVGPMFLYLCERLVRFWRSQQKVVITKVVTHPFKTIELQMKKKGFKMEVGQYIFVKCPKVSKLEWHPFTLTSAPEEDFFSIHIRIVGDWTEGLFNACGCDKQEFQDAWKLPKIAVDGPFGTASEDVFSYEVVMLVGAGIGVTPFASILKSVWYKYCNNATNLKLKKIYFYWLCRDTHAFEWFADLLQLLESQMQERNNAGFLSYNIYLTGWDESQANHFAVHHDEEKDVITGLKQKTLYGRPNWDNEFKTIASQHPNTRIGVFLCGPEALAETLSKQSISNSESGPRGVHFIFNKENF
NADPH oxidase 4 (Homo sapiens), sequence (Q9NPH5 whole entry, looked up): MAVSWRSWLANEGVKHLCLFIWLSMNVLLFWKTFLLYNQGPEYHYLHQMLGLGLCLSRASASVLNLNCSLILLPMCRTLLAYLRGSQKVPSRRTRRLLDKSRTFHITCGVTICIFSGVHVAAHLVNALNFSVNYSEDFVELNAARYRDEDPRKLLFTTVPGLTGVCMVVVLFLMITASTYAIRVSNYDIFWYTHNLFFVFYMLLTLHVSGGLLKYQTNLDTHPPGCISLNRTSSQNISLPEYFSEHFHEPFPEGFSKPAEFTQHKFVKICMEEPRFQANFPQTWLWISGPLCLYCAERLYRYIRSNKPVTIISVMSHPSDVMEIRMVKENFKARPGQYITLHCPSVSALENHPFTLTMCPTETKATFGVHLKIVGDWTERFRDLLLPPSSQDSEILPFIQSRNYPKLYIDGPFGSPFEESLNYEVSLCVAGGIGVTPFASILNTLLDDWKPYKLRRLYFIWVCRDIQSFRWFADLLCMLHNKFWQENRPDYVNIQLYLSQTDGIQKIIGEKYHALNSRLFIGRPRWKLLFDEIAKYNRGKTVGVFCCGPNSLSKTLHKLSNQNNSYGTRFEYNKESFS
NADPH oxidase 5 (Homo sapiens), sequence (Q96PH1 whole entry, looked up): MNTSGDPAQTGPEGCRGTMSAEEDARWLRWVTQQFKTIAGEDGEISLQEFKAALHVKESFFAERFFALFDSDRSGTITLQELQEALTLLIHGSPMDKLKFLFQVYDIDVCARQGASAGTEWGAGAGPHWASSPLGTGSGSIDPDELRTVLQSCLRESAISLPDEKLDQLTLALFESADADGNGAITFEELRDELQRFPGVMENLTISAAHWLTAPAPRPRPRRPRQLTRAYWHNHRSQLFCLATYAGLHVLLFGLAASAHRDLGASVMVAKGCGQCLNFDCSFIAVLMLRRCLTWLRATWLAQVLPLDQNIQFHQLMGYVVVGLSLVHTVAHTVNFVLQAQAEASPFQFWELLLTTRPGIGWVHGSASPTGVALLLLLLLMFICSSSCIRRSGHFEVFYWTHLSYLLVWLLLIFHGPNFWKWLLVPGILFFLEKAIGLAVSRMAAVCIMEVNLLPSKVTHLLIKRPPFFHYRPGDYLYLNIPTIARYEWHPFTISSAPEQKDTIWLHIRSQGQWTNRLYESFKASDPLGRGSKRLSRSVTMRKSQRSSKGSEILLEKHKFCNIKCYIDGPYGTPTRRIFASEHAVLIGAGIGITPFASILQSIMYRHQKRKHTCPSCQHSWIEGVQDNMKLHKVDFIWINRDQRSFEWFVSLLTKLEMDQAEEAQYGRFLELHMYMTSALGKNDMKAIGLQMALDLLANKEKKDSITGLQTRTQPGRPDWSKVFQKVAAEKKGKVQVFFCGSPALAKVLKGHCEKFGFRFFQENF

As to `CC(=O)n1cc(C(O)C2C=CC3C(=O)N(Cc4ccccc4)C(=O)C3N2n2cnnc2)c2ccccc21` (stereo not given), the z-score in experiment [1] is -1.32 (inactive); in experiment [3], 8.09 (active); in experiment [4], 2.31 (inactive); in [5] it was 0.927 (inactive); in [6], 1 (inactive); in [7] it was -0.386. Further, the z-score in [8] is -0.0716 (inactive); in [9] it was -0.738 (inactive); in experiment [10], -0.392; in experiment [11], -0.919; in experiment [12] it was -0.0245; in experiment [13], -0.392. Besides, the z-score in experiment [14] was -1.12; in experiment [15] it was 0.125; in experiment [16] it was -1.07; in [17], -0.623 (inactive); in [18], 0.563; in experiment [19], -0.321. Further, the z-score in experiment [20] is -0.756 (inactive). The compound also yielded a composite z-score in experiment [2] of -0.0867.

As for `CCCC=C(CCC)[C@@H](NP(=O)(c1ccccc1)c1ccccc1)c1ccc(C(F)(F)F)cc1`, the z-score in experiment [1] was -1.5 (inactive); in experiment [3] it was -0.56 (inactive); in experiment [4] it was -0.647 (inactive); in experiment [5], -0.309 (inactive); in experiment [6], -1.24 (inactive); in [7] it was 0.828. For the same compound, the z-score in [8] is 0.147 (inactive); in [9] it was 1.46 (inactive); in experiment [10] it was 1.81; in [11], -0.779; in experiment [12], -0.531; in experiment [13], -0.365. Moreover, the z-score is 0.463 in experiment [14]; 0.218 in experiment [15]; -0.497 in experiment [16]; -1.53 (inactive) in [17]; 0.72 in experiment [18]; -0.379 in [19]. In [20], the z-score was 0.472 (inactive). The compound further gave a composite z-score in experiment [2] of -0.485.

Take `C[C@]12C(=O)N(CCCCCCO)[C@@H]3C(=O)N(c4ccc(Cl)cc4)CC=CC31O[C@@H]1/C=C\CCCOC(=O)C12` (stereo not given in full): the z-score in [1] is 1.64 (inactive); in experiment [3], 2.61 (inactive); in experiment [4], -1.32 (inactive); in experiment [5], -0.397 (inactive); in experiment [6], -1.66 (inactive); in experiment [7], 0.654. The z-score in [8] was 1.12 (inactive); in experiment [9] it was 0.428 (inactive); in experiment [10], 2.22; in [11], 0.41; in experiment [12], 1.23; in experiment [13], 2.06. Further, the z-score in [14] is 1.61; in experiment [15], 0.0929; in experiment [16], 1.09; in experiment [17], -0.317 (inactive); in [18], 0.655; in experiment [19] it was 0.411. Also, in experiment [20], the z-score is -0.0459 (inactive). Also, the composite z-score in experiment [2] is -0.25.

With `C=CCOC(=O)[C@@H]1[C@H]2C(=O)O[C@H](c3ccccc3)[C@H](c3ccccc3)N2[C@H](c2ccc(OCCOC(=O)[C@H]3C[C@H]4C(=O)N[C@@H](CCCCNC(C)=O)C(=O)N4[C@H]3c3cccc(OCCO)c3)cc2)[C@@]12C(=O)Nc1ccc(I)cc12`, the z-score in [1] is -0.04 (inactive); in experiment [3], 3.68 (inactive); in experiment [4], 1.73 (inactive); in experiment [5] it was 0.309 (inactive); in [6], 1.16 (inactive); in experiment [7] it was -0.479. Also, the z-score in experiment [8] is 1.62 (inactive); in experiment [9] it was 0.898 (inactive); in experiment [10] it was 1.86; in experiment [11] it was -0.596; in experiment [12], 0.159; in [13], 0.821. Also, the z-score in [14] is -0.387; in [15], -0.0069; in experiment [16] it was -0.742; in [17], 0.605 (inactive); in [18] it was -0.517; in experiment [19], -0.864. In addition, in experiment [20], the z-score was 0.304 (inactive). The composite z-score in [2] is -0.0358.
